# Several values for one entry are separate records, joined by “and”; a condition that tells them apart may be missing. Identical values can stand only once. About 83,000 compounds went through this panel and 20% of them were active in at least one assay; those are over-represented in the sample as a whole.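 Cells were grown in 96-well plates and exposed to the test compound at a single concentration for 48 hours; results are reported as percent growth, with values below 10 considered active.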 Activity calls are given as the source filed them.
# System: NCI-H23 lung
# Test: NCI-60 one-dose screen, 48 h (100 = growth as untreated, 0 = no growth, -100 = all killed)
# Details: 10 µM unless noted
row,SMILES,growth
1,COc1ccc(C/C(C)=C(/c2ccc(OCCN3CCCC3)cc2)c2ccc(OC(=O)NCc3ccccc3)cc2)cc1,93.6% (inactive)
2,CCN(CC)CCOc1ccc(/C(=C(\Cl)c2ccccc2)c2ccccc2)cc1,61.2% (inactive) and 81.6% (inactive)
3,Cc1ccc(/C=C2\COc3ccc(O)c(O)c3C2=O)cc1,29.1% (inactive)
4,COc1ccc2c(c1)oc1c(C)c3c(c(C)c12)C(=O)N(Nc1ccccc1)C3=O,98.5% (inactive)
5,CCC(=C(c1ccc(OCCCN(C)C)cc1)c1ccc(OCCCN(C)C)cc1)c1ccc(Cl)cc1,-80% (active)
6,CCOC(=O)c1c(-c2ccc(C)cc2)c(C#N)c(=O)n(-c2cccc(C(F)(F)F)c2)c1N,98.6% (inactive)
7,S=c1nc(CS)[nH]c2ccccc12,89.5% (inactive)
8,O=C(N/N=C/c1ccc(O)cc1O)c1cccc(Nc2ccnc(C(F)(F)F)c2)c1,27.5% (inactive)
9,CCN(CC)CCCN1C(=O)c2c(c(C)c3c(oc4cc(OC)ccc43)c2C)C1=O,105% (inactive)
10,Cc1ccc(NC(=O)c2ccc(CN3CCN(C)CC3)cc2)cc1Nc1nccc(-c2cccnc2)n1,82.9% (inactive) and 76.2% (inactive)
11,COc1cc(/C=C2/C=C(c3ccc(C(C)(C)C)cc3)N(CCc3ccc(S(N)(=O)=O)cc3)C2=O)cc(OC)c1OC,62.3% (inactive)
12,O=c1c(/C=C/c2ccco2)nnc2sc(Nc3ccc(Cl)cc3)nn12,96.2% (inactive)
13,Nc1[nH]nc(Nc2ccccc2)c1-c1nc2ccccc2s1,24.2% (inactive)
14,CCCCCCCCn1ccc2cc(NC(=O)CN3CCN(c4nc(C)cc(N5CCCCC5)n4)CC3)ccc21,86% (inactive)
15,CC/C(=C(/c1ccc(O)cc1)c1ccc(OCCN2CCCCCC2)cc1)c1ccc(Cl)cc1,80.4% (inactive)
16,C=C(C)[C@@H]1CC[C@]2(C(=O)N3CCN(C)CC3)CC[C@]3(C)[C@H](CC[C@@H]4[C@@]5(C)CC(CCCNC(C)=O)(CCCNC(C)=O)[C@H](OC(C)=O)C(C)(C)[C@@H]5CC[C@]43C)[C@@H]12,98.2% (inactive)
17,CCN(c1cc(-c2ccc(CN3CCC(/C=C/S(=O)(=O)c4ccccc4)CC3)cc2)cc(C(=O)NCc2c(C)cc(C)[nH]c2=O)c1C)C1CCOCC1,81.4% (inactive)
18,Nc1nc(N)c2c(n1)NC(c1ccc(Cl)cc1)CC(c1cccc(Nc3ccncc3)c1)=N2 (stereo not drawn),54.7% (inactive)
19,C=C(c1ccc(C(=O)O)cc1)c1cc2c(cc1C)C(C)(C)CCC2(C)C,81.7% (inactive) and 81.9% (inactive)

row,SMILES,growth
1,O=C1OCC2=C1C(c1cccc([N+](=O)[O-])c1)c1cc3c(cc1N2CCO)CCC3 (stereo not drawn),23.2% (inactive)
2,CCN(CC)/C([O-])=c1\cccc\c1=C1\N=C(c2ccccc2)N=C1[n+]1ccc(-c2ccccc2)cc1,103% (inactive)
3,Cc1nc(-n2[nH]c(=O)ccc2=O)sc1N=Nc1ccccc1,103% (inactive)
4,Cc1ccc(-c2nc3nc(-c4ccccc4)nc(N4CCCNCC4)c3o2)cc1,19.4% (inactive)
5,O=C([C@H]1C[C@H]1c1ccc(S(F)(F)(F)(F)F)cc1)N1CCN(c2cc(Cl)ccc2C(F)(F)F)CC1,91.2% (inactive)
6,OB(O)c1ccsc1-c1nc2ccc3[nH]ncc3c2c2c1CCCC2,51.6% (inactive)
7,CC[C@]12CN3CCc4c([nH]c5ccccc45)[C@@](C(=O)OC)(c4cc5c(cc4OC)N(C)[C@H]4[C@@](O)(C(=O)OC)[C@H](OC(C)=O)[C@]6(CC)C=CCN7CC[C@]54[C@@H]76)CC(C3)[C@H]1O2 (stereo partly drawn),21.1% (inactive)
8,COC(=O)N/N=C/c1c[n+]([O-])c2ccccc2[n+]1[O-],98.6% (inactive)
9,Cn1ccnc1CN1CCSC(C(=O)Nc2ccccc2)C1 (stereo not drawn),101% (inactive)
10,CCNC(=O)Oc1ccc(/C(=C(/C)Cc2ccc(OC)cc2)c2ccc(OCCN(CC)CC)cc2)cc1,78.2% (inactive)
11,Cc1ccc(-c2nc(C#N)c(S(=O)(=O)N(C)C)o2)cc1,89.2% (inactive)
12,COCCn1cc(-c2nc(-c3cn(CCOC)c4ncccc34)cs2)c2ccccc21,56.2% (inactive)
13,Nc1nc2ccccc2c2c(=O)c3ccc(Cl)cc3sc12,92% (inactive)
14,CC[C@]1(O)CC2CN(CCc3c([nH]c4ccccc34)C(C(=O)OC)(c3cc4c(cc3OC)N(C=O)[C@H]3[C@@](O)(C(=O)OC)[C@H](OC(C)=O)[C@]5(CC)[C@@H]6C[C@@H]6CN6CC[C@]43[C@@H]65)C2)C1 (stereo partly drawn),6.32% (active)
15,CN1CCN(CCCN2c3ccccc3Sc3ccc(Cl)cc32)CC1,82.3% (inactive) and 86.4% (inactive)
16,Nc1ncc(-c2ccc3ncnc(N4CCc5ccc(Cl)cc54)c3c2)cc1C(F)(F)F,35.4% (inactive)
17,CC(C)(C)c1cc(NC(=O)Nc2ccc(-c3cn4c(n3)sc3cc(OCCN5CCOCC5)ccc34)cc2)no1,23.9% (inactive) and 42.6% (inactive)
18,CC1(Cc2ccccc2)CC2=C(C(=O)O1)C(c1ccccc1)NC(=O)N2 (stereo not drawn),100% (inactive)
19,COc1cc(C=O)ccc1Oc1ccc([N+](=O)[O-])cc1[N+](=O)[O-],95.6% (inactive)

# Reference: PubChem BioAssay (NCI)
